Screening data: PubChem BioAssay, National Center for Advancing Translational Sciences (NCATS)
HCV inhibitor: blocks hepatitis C virus | Huh7.5.1 HCVcc-Cre infection, luciferase reporter, 44 h | actives 3.4% (n = 340,000) | Potency, µM (series often up to 41.8 µM), hits mostly inhibitors
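After 44 h co-culture of compound, cells and HCVcc-Cre (~0.5 moi), substrate is added for 15 min at room temperature and luciferase measured over 15 sec. Cells were seeded at 1,000/well and pre-cultured 4 h.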
AmpC detergent: AmpC beta-lactamase inhibition with detergent present; AmpC hydrolysis of nitrocefin, absorbance 480 nm, 0.01% Triton; P00811; actives 0.041% (n = 370,000); Potency, µM (top dose mostly 114 µM), actives largely listed as inhibitors; also: nearly all actives have a fitted effect of over 25% in size
Target sequence (P00811 whole entry, looked up): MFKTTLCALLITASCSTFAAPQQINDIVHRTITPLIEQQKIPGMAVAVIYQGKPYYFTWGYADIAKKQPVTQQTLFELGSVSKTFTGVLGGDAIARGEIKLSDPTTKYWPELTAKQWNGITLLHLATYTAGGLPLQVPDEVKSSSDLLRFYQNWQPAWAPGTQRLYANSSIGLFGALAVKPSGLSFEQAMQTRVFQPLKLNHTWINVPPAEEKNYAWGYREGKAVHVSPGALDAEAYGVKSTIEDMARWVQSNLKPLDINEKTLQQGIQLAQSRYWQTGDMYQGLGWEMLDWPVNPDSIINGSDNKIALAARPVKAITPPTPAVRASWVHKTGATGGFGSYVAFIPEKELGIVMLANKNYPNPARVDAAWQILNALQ
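AmpC (5.3 nM in the dispensed reagent) in 20 mM phosphate pH 7.0 with 0.01% (detergent screen) or 0.0001% Triton X-100 was preincubated with compounds for 15 min at room temperature. Nitrocefin was then added from an 800 uM solution, and hydrolysis was followed at 480 nm.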
Pf growth 96h: P. falciparum growth inhibition at 96 hour, primary screen for plastid delayed-death inhibitors; P. falciparum luciferase reporter growth, 96 h; Potency, µM (highest dose often 28.7 µM), actives largely listed as inhibitors; actives 6.9% (n = 320,000)
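Parasite growth measured via integrated firefly luciferase reporter in P. falciparum. Infected erythrocytes at 2% hematocrit, 0.05% parasitemia final were treated 96 hours at 37 C under 5% CO2, and luminescence was read.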
AMA1 RON2 block: disrupts binding of P. falciparum AMA1 to RON2; Potency, µM (top dose mostly 58.2 µM), most hits filed as inhibitors; actives 0.2% (n = 360,000); AlphaScreen AMA1-biotinylated RON2 peptide binding; AID 720542; also: nearly all actives have a fitted effect of over 45% in size
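AMA1 (3D7) with his tag at 25 nM final met compounds first, then biotinylated RON2 peptide at 25 nM; detection used donor plus acceptor beads, 10 µg/mL apiece, read by AlphaScreen after 30 min at room temperature.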
AmpC no deterg: inhibitors of E. coli AmpC beta-lactamase without detergent; actives 0.52% (n = 330,000); AmpC nitrocefin hydrolysis, absorbance 480 nm, 0.0001% Triton; P00811; Potency, µM (doses to about 57.1 µM), usual class: inhibitors; also: nearly all actives have a fitted effect of over 20% in size
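20 mM phosphate pH 7.0 + 0.01% (detergent screen) or 0.0001% Triton X-100; 5.3 nM AmpC reagent; cpd preinc 15 min RT; nitrocefin (800 uM stock) to start; A480 q20 s × 4 min; Activity was normalised to no-enzyme and no-compound control wells.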
Pf growth 48h: P. falciparum growth inhibition at 48 hours (one generation); P. falciparum luciferase growth in erythrocytes, 48 h; Potency, µM (titrated, usually from 28.7 µM), usual class: inhibitors; actives 5.9% (n = 310,000)
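Parasite viability was followed by luminescence of a genomically integrated firefly luciferase. Cultures held 0.1% parasitemia at 2% hematocrit (final), incubated under 5% CO2 at 37 C.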
Hits are given with their value; - = inactive; ? = inconclusive; . = not tested or not shown; [ ] = remark or other dose. The list is not random: actives were taken first. Their share in the collection is about 11%. Calls follow the shape of the dose curve; as a rule, active = well fitted curve in the direction sought with a large enough effect; inconclusive = small, poorly fitted or top-dose-only effect, or another doubt; inactive = no such curve, though single readings can be large; an effect the other way counts as inactive or inconclusive.

SMILES | HCV inhibitor | AmpC detergent | Pf growth 96h | AMA1 RON2 block | AmpC no deterg | Pf growth 48h
COc1cc([C@@H]2CC=C(C(=O)O)[C@H](c3ccc(Cl)cc3)N2S(=O)(=O)c2ccc(C)cc2)cc(OC)c1OC | - | ? | 9.28µM | - | - | 9.28µM
CC(C)(C)c1ccc(C(=O)Nc2ccc(C(=O)OCc3cc(=O)n4ccsc4n3)cc2)cc1 | . | - | . | . | . | .
COCNc1nc(OCC#N)nc(N(C)C)n1 | - | - | ? | - | - | -
C=CCN1C(=O)[C@@H]2Cc3c([nH]c4ccccc34)C(c3cc(OC)c(OC)c(OC)c3)N2C1=S (some centres not stated) | - | - | ? | - | - | 8.3µM
CC1CCCCC1NC(=O)Cn1ncc2ccccc21 (configuration not stated) | - | ? | - | - | 3.2µM | -
CCOc1ccccc1NC(=O)CN1C(=O)COc2ccccc21 | - | - | 11.7µM | - | - | -
Cc1nc2ccccn2c1-c1ccnc(SCc2ccc(Cl)cc2)n1 | ? | - | 1.9µM | - | - | 5.9µM
COc1ccc(C(=O)/C=C/C(=O)N(Cc2ccccc2OC)C(C(=O)NC2CCCCC2)c2ccncc2)c(O)c1 (configuration not stated) | ? | - | - | - | - | 12µM
CCOC(=O)C1(Cc2cccc(OC)c2)CCN(Cc2cccn2-c2nccs2)CC1 | - | - | ? | - | - | 11.7µM
COc1ccc(CNC(=O)C2CCCN(S(=O)(=O)c3ccc4c(ccn4C)c3)C2)c(OC)c1 (configuration not stated) | . | - | . | . | . | .
CC1CCc2nc(NC(=O)c3cc(C(C)(C)C)nn3C)sc2C1 (configuration not stated) | - | - | 8.3µM | - | - | ?
C=CCn1c(C)cc(C(=O)COC(=O)c2ccc(N)c([N+](=O)[O-])c2)c1C | ? | - | - | - | - | -
CN(C)CCN(Cc1ccccc1)S(=O)(=O)c1ccc(-c2cc(C(F)(F)F)on2)s1 | . | - | . | . | . | .
COc1ccc(NS(=O)(=O)c2c(C)cc(C)cc2C)cc1 | - | - | - | - | - | -
O=C(Nc1ccc(Cl)cc1C(=O)NCC1CCCO1)c1ccc(Cl)cc1Cl (configuration not stated) | ? | - | - | - | - | 8.28µM
CN(C)CCN(Cc1ccco1)S(=O)(=O)c1csc(C(N)=O)c1 | - | - | 8.3µM | - | - | -
CN(C)c1nc(OCCNC(=O)Nc2ccccc2)nc(N2CCCCC2)n1 | 11.2µM | - | - | - | - | -
CN(C)c1cc[n+](CC(=O)Nc2ccc(Cl)c([N+](=O)[O-])c2)cc1 | - | - | - | - | - | 1.17µM
O=C(N/N=C/c1ccncc1)c1cc(Br)ccc1OCc1ccccc1 | 8.91µM | - | 2.94µM | - | - | ?
Cc1ccc(C)c2[nH]c(=O)c(CCNC(=O)Cc3cccs3)cc12 | -[8.37 µM] | - | - | - | - | -
CCN(Cc1ccccc1)C(=O)CSc1nc(C)cc(C)c1C#N | 10µM | ? | 10.4µM | - | - | ?
COc1ccc(-c2oc3cccnc3c2/C=C/c2ccc(OC)c(OC)c2)cc1 | ? | - | 11.7µM | - | - | ?
Cc1nnsc1C(=O)N/N=C/c1ccc(OC(F)(F)F)cc1 | - | ? | - | - | - | ?
O=C(Nc1cccc(Cl)c1)c1cc(S(=O)(=O)N2CCCc3ccccc32)ccc1F | . | - | . | . | . | .
Cc1cccc(NC(=O)COC(=O)C(NC(=O)c2cccc(S(=O)(=O)N3CCOCC3)c2)C(C)C)c1 (configuration not stated) | ? | . | . | -[11.6 µM] | . | .
SMILES | HCV inhibitor | AmpC detergent | Pf growth 96h | AMA1 RON2 block | AmpC no deterg | Pf growth 48h
Cc1noc(-c2ccc(C(F)(F)F)cc2)c1NC(=O)Nc1ccc(Cl)cc1 | ? | - | 2.62µM | - | - | 2.62µM
COc1ccc(CCNC(=O)c2cc(S(=O)(=O)N3CCC4(CC3)OCCO4)ccc2F)cc1OC | 11µM | - | ? | - | - | -
COc1ccccc1N1CCN(S(=O)(=O)c2cccs2)CC1 | - | - | . | - | - | -
Cc1ccc(N/C(CSC(N)=O)=N/S(=O)(=O)c2ccccc2)cc1 | - | - | 3.29µM | - | - | -
O=C(Nc1cccc(NC(=O)c2ccco2)c1)c1ccc2c(c1)OCO2 | ? | - | - | - | 11.2µM | -
COc1cc(NC(=O)c2ccccc2)c(OC)cc1Cl | ? | - | - | - | - | -
COc1ccc([C@@H]2[C@@H]3C(=O)N(C(C)(C)C)C(=O)[C@@H]3[C@]3(Cc4ccc(Cl)cc4)C(=O)N(c4ccc(C)cc4)C(=O)N23)cc1 | - | - | 6.6µM | - | - | 13µM
COc1cc(/C=N\NC(=O)CNC(=O)C(c2ccccc2)c2ccccc2)ccc1O | ? | - | ? | - | - | ?
